Some test systems named below: NCI-H226 lung; NCI-H322M lung; HOP-62 NSCLC; NCI-H460 lung; NCI-H522 lung; A549/ATCC NSCLC; 786-0 renal; COLO 205 colon; DU-145 prostate; K-562 leukemia; MALME-3M melanoma; MDA-MB-231 breast; RXF 393 renal; SF-268 CNS; SF-295 CNS; SF-539 CNS; UACC-257 melanoma; M14 melanoma; HCT-15 colon.
Holding throughout (test): NCI-60 one-dose screen, 48 h (100 = growth as untreated, 0 = no growth, -100 = all killed)
Common to all, as to conditions: 10 µM unless noted

The structures appear in SMILES notation. This is part of a sample that, as a whole, favours compounds with a hit. Of some 83,000 tested, about 20% had one in any assay.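 Single-concentration screen, 48 h exposure, 96-well plates. Endpoint: percent growth. Below 10 = active.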 Values without a mark were called inactive. The source made the active and inactive calls.

In the case of `COC1=CC(c2ccc[nH]2)=N/C1=C\c1[nH]c(C)c(C(=O)CCC(=O)Oc2ccc3c(c2)CCC2C3CC[C@]3(C)C(=O)CC[C@@H]23)c1C` (stereo partly specified), the growth in the test with NCI-H226 lung was 87.6%; in the test on NCI-H322M lung it was 81.4%; in the test on HOP-62 NSCLC, 80.2%; with NCI-H460 lung, 48.3%; in the test with NCI-H522 lung it was 57.3%; in the test with A549/ATCC NSCLC, 49.9%. The growth in the test on 786-0 renal was 75.8%; in the test on COLO 205 colon, 87.9%; in the test with DU-145 prostate, 28.5%; with K-562 leukemia it was 39.2%; in the test on MALME-3M melanoma it was 103%; in the test with MDA-MB-231 breast, 1.14% (active). For the same compound, the growth in the test with RXF 393 renal is 93.1%; with SF-268 CNS, 52.6%; with SF-295 CNS, 86.4%; in the test on SF-539 CNS, 83.7%; with UACC-257 melanoma it was 106%; in the test on M14 melanoma, 104%. Also, the growth in the test on HCT-15 colon is 45.6%.
Take `O=C(/C=C/c1cc2ccccc2[nH]c1=O)c1ccc(O)cc1`: the growth in the test with NCI-H226 lung is 98.7%; with NCI-H322M lung it was 51.8%; with HOP-62 NSCLC it was 42.5%; in the test on NCI-H460 lung it was 1.97% (active); in the test with NCI-H522 lung, -44.1% (active); in the test with 786-0 renal, 62.6%. The growth in the test with COLO 205 colon was 105%; in the test on DU-145 prostate, -44.1% (active); with K-562 leukemia, 5.94% (active); in the test on MALME-3M melanoma, 83.7%; with MDA-MB-231 breast, 59.5%; with RXF 393 renal, 0.37% (active). Further, the growth is 20.4% with SF-268 CNS; 54% in the test on SF-295 CNS; 23.3% in the test on SF-539 CNS; 92.6% in the test with UACC-257 melanoma; 76% with M14 melanoma; 35.2% in the test with HCT-15 colon.
For `CC(C)C(=O)Cc1cnccn1`, the growth in the test with NCI-H226 lung is 110%; in the test on NCI-H322M lung, 103%; in the test with HOP-62 NSCLC, 106%; with NCI-H460 lung, 103%; in the test with NCI-H522 lung, 109%; with A549/ATCC NSCLC it was 96.5%. Besides, the growth in the test with 786-0 renal was 109%; in the test on COLO 205 colon, 113%; in the test on DU-145 prostate it was 111%; in the test on K-562 leukemia it was 114%; with MALME-3M melanoma it was 111%; with MDA-MB-231 breast, 119%. Besides, the growth with RXF 393 renal was 106%; in the test on SF-268 CNS, 114%; in the test on SF-295 CNS, 91%; with SF-539 CNS, 105%; with UACC-257 melanoma, 97.8%; in the test with M14 melanoma it was 112%. Moreover, the growth in the test on HCT-15 colon was 107%.
With `CN=C(NC)N/N=C(C)\C=N\NC(=NC)NC`, the growth in the test on NCI-H226 lung was 98.8%; in the test with NCI-H322M lung, 107%; with HOP-62 NSCLC, 100%; in the test with NCI-H460 lung it was 104%; in the test on NCI-H522 lung, 102%; with A549/ATCC NSCLC it was 100%. For the same compound, the growth with 786-0 renal was 102%; in the test on COLO 205 colon it was 102%; with DU-145 prostate, 109%; with MALME-3M melanoma, 105%; with MDA-MB-231 breast, 97.8%; in the test on SF-268 CNS it was 99.5%. For the same compound, the growth in the test with SF-295 CNS is 96.5%; in the test on SF-539 CNS, 99.1%; in the test with UACC-257 melanoma, 100%; in the test on M14 melanoma, 101%; in the test with HCT-15 colon, 101%.
With `CC(CCC(=O)O)(NC(=O)c1ccc([N+](=O)[O-])cc1)C(=O)O` (stereo unspecified), the growth in the test on NCI-H226 lung is 111%; in the test with NCI-H322M lung it was 107%; with HOP-62 NSCLC, 92.8%; in the test on NCI-H460 lung, 107%; in the test with NCI-H522 lung it was 106%; with A549/ATCC NSCLC, 107%. Also, the growth was 105% in the test on 786-0 renal; 107% in the test on COLO 205 colon; 104% in the test with DU-145 prostate; 99% in the test with K-562 leukemia; 106% in the test on MALME-3M melanoma; 113% with MDA-MB-231 breast. Also, the growth in the test with RXF 393 renal was 115%; with SF-268 CNS it was 104%; in the test on SF-295 CNS, 106%; in the test on SF-539 CNS it was 105%; with UACC-257 melanoma, 99.4%; in the test with M14 melanoma, 102%. In the test on HCT-15 colon, the growth was 113%.
As for `COC(=O)[C@]12CC[C@@H](C)[C@H](C)[C@@H]1C1=CC[C@@H]3[C@@]4(C)C[C@@H](OC(=O)c5ccco5)[C@H](O)[C@@](C)(CO)[C@@H]4[C@H](O)C[C@@]3(C)[C@]1(C)CC2`, the growth with NCI-H226 lung was -53.4% (active); in the test with NCI-H322M lung it was -93.8% (active); in the test with HOP-62 NSCLC it was -88.3% (active); with NCI-H460 lung, -84.7% (active); with NCI-H522 lung, -83.3% (active); in the test on A549/ATCC NSCLC, -92.7% (active). Also, the growth is -77.8% (active) in the test on 786-0 renal; -93.3% (active) in the test on COLO 205 colon; -100% (active) in the test with DU-145 prostate; -100% (active) in the test on K-562 leukemia; -73.4% (active) with MALME-3M melanoma; -65.7% (active) with MDA-MB-231 breast. The growth is -79% (active) with RXF 393 renal; -79.6% (active) in the test with SF-268 CNS; -98.3% (active) with SF-295 CNS; -90.1% (active) in the test on SF-539 CNS; -59.5% (active) in the test with M14 melanoma; -95.7% (active) with HCT-15 colon.
With `COc1ccc(OC)c(NC(=O)c2cc3oc4ccccc4c3cc2O)c1`, the growth in the test on NCI-H226 lung was 90.7%; in the test on NCI-H322M lung it was 101%; in the test with HOP-62 NSCLC, 72.4%; with NCI-H460 lung, 100%; with NCI-H522 lung, 90.6%; with A549/ATCC NSCLC, 88.4%. The growth with 786-0 renal was 93.1%; with COLO 205 colon, 88.8%; in the test on DU-145 prostate, 106%; with K-562 leukemia it was 86.4%; in the test on MALME-3M melanoma, 69.7%; in the test on MDA-MB-231 breast, 100%. For the same compound, the growth in the test with RXF 393 renal is 143%; with SF-268 CNS, 87.9%; in the test with SF-295 CNS it was 92%; in the test on SF-539 CNS, 90.3%; in the test on UACC-257 melanoma, 92%; in the test on M14 melanoma, 95.7%. In the test on HCT-15 colon, the growth was 96.7%.
Consider `Cn1cc(-c2csc(-c3cn(C)c4ncccc34)n2)c2cc(Br)cnc21`, for which the growth in the test with NCI-H226 lung is 101%; in the test on NCI-H322M lung it was 104%; with HOP-62 NSCLC it was 100%; with NCI-H460 lung it was 95.4%; in the test on NCI-H522 lung, 98.7%; in the test with A549/ATCC NSCLC, 87%. For the same compound, the growth in the test with 786-0 renal was 93.8%; in the test with MALME-3M melanoma it was 107%; with MDA-MB-231 breast, 61.9%; in the test on RXF 393 renal, 81.2%; in the test with SF-268 CNS it was 105%; with SF-295 CNS, 82.1%. Besides, the growth is 109% in the test on SF-539 CNS, 96.2% with UACC-257 melanoma, 80.7% in the test on M14 melanoma and 81.1% with HCT-15 colon.
As to `Cc1cc(C)c(OC(=O)CSc2nc3ccccc3c(=O)n2CCc2ccccc2)cc1C`, the growth in the test on NCI-H226 lung was 84.8%; in the test on NCI-H322M lung it was 89.3%; in the test on HOP-62 NSCLC, 104%; in the test on NCI-H460 lung it was 74.1%; in the test on NCI-H522 lung it was 98%; in the test on A549/ATCC NSCLC it was 91.9%. In addition, the growth in the test with 786-0 renal was 105%; in the test on COLO 205 colon, 96%; with DU-145 prostate it was 110%; in the test on MDA-MB-231 breast, 80.1%; in the test on SF-268 CNS, 97.1%; in the test on SF-295 CNS it was 87.3%. The growth in the test with SF-539 CNS is 97.3%; in the test on UACC-257 melanoma, 103%; with M14 melanoma, 102%; with HCT-15 colon it was 52.7%.

Values taken from PubChem BioAssay (NCI).
